Screen size: about 39,000 compounds; about 3,300 (8.5%) were called active. The list comes from a sample in which actives are over-represented; it also holds similar structures and randomly drawn compounds.

This experiment has as its system HepG2. Description: cytotoxicity call (relative viability < 0.9). Particulars: 10 µM.
Take `CC(=O)N1CCN(CC(=O)NS(=O)(=O)c2ccccc2)CC1`: the cytotoxicity call is “inactive”. On to `Cc1ccc(S[C@]2(C(=O)NC3CC3)CC(=O)N(Cc3ccccc3C(F)(F)F)[C@@H]2c2ccc(CO)cc2)cc1`, for which the cytotoxicity call is “inactive”. On to `CO[C@@H]1CN(C)C(=O)c2cc(NC(=O)NC3CCCCC3)ccc2OC[C@@H](C)N(CCc2ccccc2)C[C@H]1C`, for which the cytotoxicity call was “active”. For the compound `C[C@@H]1CN([C@H](C)CO)C(=O)c2cc(NC(=O)Nc3cccc4ccccc34)ccc2O[C@@H]1CN(C)Cc1ccc(C(=O)Nc2ccccc2N)cc1`, the cytotoxicity call is “active”. `CN(C)C(=O)C[C@@H]1CC[C@H]2[C@H](COc3ccc(NS(=O)(=O)c4cccc(F)c4)cc3C(=O)N2C)O1`: the cytotoxicity call was “inactive”.

Regarding `CO[C@H]1O[C@H](CO)[C@@H](OC(=O)Nc2ccccc2)[C@@H]2OC(=O)[C@H](Cc3cccc(Br)c3)C/C=C/C[C@@H](Cc3cccc(Br)c3)C(=O)O[C@@H]12`, the cytotoxicity call is “inactive”. `C[C@@H]1CN([C@@H](C)CO)C(=O)CCCn2cc(nn2)CO[C@H]1CN(C)S(=O)(=O)c1ccc(Cl)cc1`: the cytotoxicity call was “inactive”.

For the compound `C[C@@H]1CCCCO[C@H](CN(C)Cc2ccc(C(F)(F)F)cc2)[C@@H](C)CN([C@H](C)CO)C(=O)c2cc(NC(=O)C3CCCCC3)ccc2O1`, the cytotoxicity call was “active”. With `Cc1ccc2sc(N(CCCN(C)C)C(=O)c3ccc(S(=O)(=O)N(C)Cc4ccccc4)cc3)nc2c1C`, the cytotoxicity call is “active”. As for `C[C@@H]1CN([C@@H](C)CO)C(=O)c2cc(NC(=O)C3CCCCC3)ccc2O[C@@H](C)CCCCO[C@@H]1CN(C)Cc1ccccc1`, the cytotoxicity call was “inactive”. The same measure for `Cc1noc(C)c1S(=O)(=O)N(C)C[C@@H]1Oc2ccc(NC(=O)NC3CCCCC3)cc2CC(=O)N([C@@H](C)CO)C[C@H]1C`: “inactive”; for `Nc1ccc(C(=O)O)cc1`: “inactive”; for `C[C@@H]1CN([C@@H](C)CO)C(=O)c2cc(NC(=O)Nc3ccc4c(c3)OCO4)ccc2O[C@@H](C)CCCCO[C@@H]1CN(C)Cc1ccncc1`: “inactive”. The same measure for `C[C@H]1CCCCO[C@@H](CN(C)C(=O)Nc2cccc3ccccc23)[C@@H](C)CN([C@@H](C)CO)C(=O)c2cc(NS(=O)(=O)c3ccc(F)cc3)ccc2O1`: “inactive”. With `COc1ccc(C(=O)Nc2cccc(CN3C(=O)[C@]4(O[C@H](CC(=O)N5CCC[C@H]5CO)[C@@H]([Si](C)(C)c5ccc(OC)cc5)[C@@H]4C)c4ccccc43)c2)cc1`, the cytotoxicity call was “inactive”.

For `O=C(NO)c1ccncc1`, the cytotoxicity call was “inactive”. Consider `O=C1CSCCN1`, for which the cytotoxicity call is “inactive”. As to `C[C@H]1CN([C@@H](C)CO)S(=O)(=O)c2ccc(C#Cc3ccccc3)cc2O[C@H]1CN(C)C(=O)CN(C)C`, the cytotoxicity call was “active”. With `C[C@H]1CN([C@@H](C)CO)C(=O)c2cc(NC(=O)Cn3cnnn3)ccc2O[C@H]1CN(C)S(=O)(=O)c1ccc(Cl)cc1`, the cytotoxicity call was “inactive”.

`Cc1ccc(S(=O)(=O)Nc2ccc3c(c2)C(=O)N([C@@H](C)CO)C[C@@H](C)[C@H](CN(C)Cc2ccc4c(c2)OCO4)OCCCC[C@@H](C)O3)cc1`: the cytotoxicity call is “inactive”. Regarding `Cc1ccc(NC(=N)N=C(N)N)c(C)c1`, the cytotoxicity call was “inactive”. `C[C@@H]1CN([C@H](C)CO)C(=O)c2cccc(NC(=O)NC3CCCCC3)c2O[C@H]1CN(C)Cc1ccc(Cl)c(Cl)c1`: the cytotoxicity call is “inactive”. On to `C[C@@H]1CCCCO[C@H](CN(C)C(=O)NC2CCCCC2)[C@@H](C)CN([C@H](C)CO)C(=O)c2cc(NC(=O)c3ccccc3)ccc2O1`, for which the cytotoxicity call was “inactive”.

Consider `COc1ccc2c3c(n(c2c1)C)[C@H](CO)N(C[C@]13CCN(CC1)S(=O)(=O)C)C(=O)CN(C)C`, for which the cytotoxicity call was “inactive”. With `COc1ccc(NC(=O)Nc2ccc3c(c2)CC(=O)N([C@@H](C)CO)C[C@@H](C)[C@H](CN(C)Cc2ccc(Cl)c(Cl)c2)O3)cc1`, the cytotoxicity call was “inactive”. `C[C@H]1CCCCO[C@H](CN(C)C(=O)Nc2ccc(C(F)(F)F)cc2)[C@@H](C)CN([C@@H](C)CO)C(=O)c2cc(N(C)C)ccc2O1`: the cytotoxicity call was “inactive”. As for `C[C@@H]1CN([C@@H](C)CO)S(=O)(=O)c2ccc(C#Cc3ccc(F)cc3)cc2O[C@@H]1CN(C)S(=O)(=O)c1ccc(F)cc1`, the cytotoxicity call was “inactive”.

For `C[C@@H]1CCCCO[C@@H](CN(C)C(=O)c2ccncc2)[C@H](C)CN([C@H](C)CO)C(=O)c2cc(NC(=O)NC3CCCCC3)ccc2O1`, the cytotoxicity call was “inactive”. The same measure for `C/C=C/c1ccc2c(c1)O[C@H](CN(C)S(=O)(=O)c1ccccc1OC)[C@@H](C)CN([C@H](C)CO)S2(=O)=O`: “inactive”. As to `C[C@@H]1CN([C@H](C)CO)C(=O)Cc2cc(NC(=O)Nc3ccc(F)cc3)ccc2O[C@@H]1CN(C)S(=O)(=O)c1cn(C)cn1`, the cytotoxicity call was “inactive”.

Turning to `C[C@@H]1CN([C@@H](C)CO)C(=O)Cc2cc(NC(=O)Nc3ccc(F)cc3)ccc2O[C@@H]1CN(C)Cc1ccc(C(F)(F)F)cc1`, the cytotoxicity call was “active”.

As for `Cc1ccc(S(=O)(=O)Nc2ccc3c(c2)C(=O)N([C@H](C)CO)C[C@H](C)[C@@H](CN(C)C(=O)Nc2ccc4c(c2)OCO4)OCCCC[C@H](C)O3)cc1`, the cytotoxicity call was “inactive”. For `O=C(C[C@@H]1CC[C@H](NC(=O)Nc2ccc3c(c2)OCO3)[C@@H](CO)O1)NCCCN1CCOCC1`, the cytotoxicity call is “inactive”. `COc1cccc(C#Cc2ccc3c(c2)O[C@H](CN(C)C(C)=O)[C@H](C)CN([C@@H](C)CO)S3(=O)=O)c1`: the cytotoxicity call is “inactive”.

`COc1cccc(NC(=O)N(C)C[C@H]2Oc3cc(C#Cc4ccncc4)ccc3S(=O)(=O)N([C@@H](C)CO)C[C@H]2C)c1`: the cytotoxicity call is “active”. In the case of `OC[C@@H](O)CN1CCN(c2ccccc2)CC1` it was “inactive”; in that of `C[C@@H]1CN([C@@H](C)CO)C(=O)c2cc(NC(=O)Nc3ccc4c(c3)OCO4)ccc2O[C@@H](C)CCCCO[C@H]1CN(C)Cc1ccc(C(F)(F)F)cc1`, “inactive”; in that of `O=C(C[C@@H]1C[C@@H]2c3cc(NC(=O)C4CCOCC4)ccc3O[C@@H]2[C@H](CO)O1)NCc1cc(F)ccc1F`, “inactive”. The same measure for `C[C@H]1CN([C@@H](C)CO)S(=O)(=O)c2ccc(-c3cccc(C#N)c3)cc2O[C@H]1CN(C)C(=O)c1ccncc1`: “inactive”.
